# How the values were obtained:
# Assay in all cases: DAPPL (digital affinity profiling via proximity ligation, sequencing); 10 mM Tris-HCl pH 7.5, 50 mM NaCl, 1 mM DTT, 4% glycerol, room temperature, 30 min; GST-TFs on glutathione beads, 16-mer random dsDNA library, 0.1% formaldehyde crosslink after washing; high values mean tight binding
# FLI1 = target: T1, FLI1 (Homo sapiens, UniProt Q01543 1-452); conditions: protein: recombinant; tags: N-terminal GST; dsDNA, one strand shown
# T1 sequence: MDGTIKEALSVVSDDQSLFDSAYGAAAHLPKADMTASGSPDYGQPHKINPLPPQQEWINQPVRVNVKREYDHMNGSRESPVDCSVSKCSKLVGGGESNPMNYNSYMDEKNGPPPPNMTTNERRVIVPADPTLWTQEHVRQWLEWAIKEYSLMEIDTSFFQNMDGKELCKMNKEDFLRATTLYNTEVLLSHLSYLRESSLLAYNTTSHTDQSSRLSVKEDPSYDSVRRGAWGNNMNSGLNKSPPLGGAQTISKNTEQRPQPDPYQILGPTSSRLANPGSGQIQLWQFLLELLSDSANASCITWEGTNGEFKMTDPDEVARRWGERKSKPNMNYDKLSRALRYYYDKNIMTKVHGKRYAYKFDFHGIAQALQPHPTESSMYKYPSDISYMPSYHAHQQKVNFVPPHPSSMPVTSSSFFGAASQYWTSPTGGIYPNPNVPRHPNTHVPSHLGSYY
# How it was run: (§1)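 In yeast, human transcription factors were expressed with a GST fusion, then pulled down on glutathione beads and given DNA barcodes. Pooled with a tag-only sample, they were exposed to 200 nmole of a 16-mer random double-stranded DNA library (Tris/NaCl/DTT/glycerol buffer, room temperature, 30 min), washed, crosslinked with 0.1% formaldehyde, proximity-ligated using BsaI/T4 ligase for 1 h at 37 °C, PCR-amplified and read on an Illumina NextSeq500. Each hexamer's frequency of reads for a factor, divided by the matching frequency for the tag-only sample, gives the binding signal.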
# ELK1 = target: T2, ELK1 (Homo sapiens, UniProt P19419 1-428); conditions: protein: recombinant; tags: N-terminal GST; dsDNA, one strand shown
# T2 sequence: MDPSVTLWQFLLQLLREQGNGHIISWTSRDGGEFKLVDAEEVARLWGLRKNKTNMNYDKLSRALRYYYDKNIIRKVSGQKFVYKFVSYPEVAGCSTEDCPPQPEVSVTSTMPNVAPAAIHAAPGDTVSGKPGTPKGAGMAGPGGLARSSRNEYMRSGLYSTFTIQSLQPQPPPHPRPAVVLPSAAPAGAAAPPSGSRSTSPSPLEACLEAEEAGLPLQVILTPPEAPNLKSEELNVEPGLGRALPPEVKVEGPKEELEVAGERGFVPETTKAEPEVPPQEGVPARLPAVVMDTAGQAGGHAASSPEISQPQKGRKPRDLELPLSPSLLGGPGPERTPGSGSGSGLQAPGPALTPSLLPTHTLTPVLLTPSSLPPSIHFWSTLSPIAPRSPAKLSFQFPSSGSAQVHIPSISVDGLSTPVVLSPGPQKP
# How it was run: as §1
# GABPA = target: T3, GABPA (Homo sapiens, UniProt Q06546 1-454); conditions: protein: recombinant; tags: N-terminal GST; dsDNA, one strand shown
# T3 sequence: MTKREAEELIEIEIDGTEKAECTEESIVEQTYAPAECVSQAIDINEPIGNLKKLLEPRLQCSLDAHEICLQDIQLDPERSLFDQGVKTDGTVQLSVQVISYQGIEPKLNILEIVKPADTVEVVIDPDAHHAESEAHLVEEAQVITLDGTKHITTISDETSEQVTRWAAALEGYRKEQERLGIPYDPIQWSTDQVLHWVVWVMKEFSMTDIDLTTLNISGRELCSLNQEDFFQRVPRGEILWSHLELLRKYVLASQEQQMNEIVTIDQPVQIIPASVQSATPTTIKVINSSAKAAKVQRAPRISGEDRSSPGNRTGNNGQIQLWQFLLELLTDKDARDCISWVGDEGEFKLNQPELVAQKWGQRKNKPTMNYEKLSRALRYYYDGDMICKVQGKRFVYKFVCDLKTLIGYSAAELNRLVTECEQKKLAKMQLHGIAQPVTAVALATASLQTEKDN
# How it was run: as §1
# ERG = target: T4, ERG (Homo sapiens, UniProt P11308 1-479); conditions: protein: recombinant; tags: N-terminal GST; dsDNA, one strand shown
# T4 sequence: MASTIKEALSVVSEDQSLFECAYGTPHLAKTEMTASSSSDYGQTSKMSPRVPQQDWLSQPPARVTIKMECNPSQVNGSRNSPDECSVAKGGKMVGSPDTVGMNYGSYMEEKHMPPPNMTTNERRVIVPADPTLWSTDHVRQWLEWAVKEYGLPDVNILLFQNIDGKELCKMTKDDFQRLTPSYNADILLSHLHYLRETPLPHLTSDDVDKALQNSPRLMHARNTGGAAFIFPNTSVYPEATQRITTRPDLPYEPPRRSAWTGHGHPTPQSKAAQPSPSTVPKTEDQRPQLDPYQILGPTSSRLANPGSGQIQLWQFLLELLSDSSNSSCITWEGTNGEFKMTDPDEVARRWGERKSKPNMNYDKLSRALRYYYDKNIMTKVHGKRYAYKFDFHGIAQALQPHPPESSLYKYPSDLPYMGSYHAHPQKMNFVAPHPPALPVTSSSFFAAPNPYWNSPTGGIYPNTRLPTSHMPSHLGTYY
# How it was run: as §1
# ELF1 = ELF1 (Homo sapiens, UniProt P32519 1-619); conditions: protein: recombinant; tags: N-terminal GST; dsDNA, one strand shown
# How it was run: as §1
# EHF = target: T5, EHF (Homo sapiens, UniProt Q9NZC4 1-300); conditions: protein: recombinant; tags: N-terminal GST; dsDNA, one strand shown
# T5 sequence: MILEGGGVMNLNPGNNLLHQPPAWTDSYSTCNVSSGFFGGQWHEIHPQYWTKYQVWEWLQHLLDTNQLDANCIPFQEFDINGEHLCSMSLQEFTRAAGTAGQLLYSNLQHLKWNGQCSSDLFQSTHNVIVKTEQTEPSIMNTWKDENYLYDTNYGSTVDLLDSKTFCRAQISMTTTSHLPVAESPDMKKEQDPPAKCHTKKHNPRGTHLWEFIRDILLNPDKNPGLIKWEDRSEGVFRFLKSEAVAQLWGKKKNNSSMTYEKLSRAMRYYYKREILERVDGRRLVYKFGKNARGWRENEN
# How it was run: as §1
# SPI1 = SPI1 (Homo sapiens, UniProt P17947 1-270); conditions: protein: recombinant; tags: N-terminal GST; dsDNA, one strand shown
# How it was run: as §1
# SPIB = SPIB (Homo sapiens, UniProt Q01892 1-262); conditions: protein: recombinant; tags: N-terminal GST; dsDNA, one strand shown
# How it was run: as §1
# ELK3 = target: T6, ELK3 (Homo sapiens, UniProt P41970 1-407); conditions: protein: recombinant; tags: N-terminal GST; dsDNA, one strand shown
# T6 sequence: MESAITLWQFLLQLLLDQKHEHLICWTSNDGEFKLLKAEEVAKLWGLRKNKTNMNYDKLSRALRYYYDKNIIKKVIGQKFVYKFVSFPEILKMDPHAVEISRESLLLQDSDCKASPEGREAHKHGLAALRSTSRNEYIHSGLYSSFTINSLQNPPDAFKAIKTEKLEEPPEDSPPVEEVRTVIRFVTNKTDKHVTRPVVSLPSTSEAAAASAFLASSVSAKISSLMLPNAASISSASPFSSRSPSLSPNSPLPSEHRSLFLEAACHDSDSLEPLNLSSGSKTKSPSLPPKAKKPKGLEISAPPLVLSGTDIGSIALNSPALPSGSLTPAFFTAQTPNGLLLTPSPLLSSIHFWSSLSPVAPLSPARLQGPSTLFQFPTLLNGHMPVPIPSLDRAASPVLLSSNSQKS
# How it was run: as §1
# FEV = target: T7, FEV (Homo sapiens, UniProt Q99581 1-238); conditions: protein: recombinant; tags: N-terminal GST; dsDNA, one strand shown
# T7 sequence: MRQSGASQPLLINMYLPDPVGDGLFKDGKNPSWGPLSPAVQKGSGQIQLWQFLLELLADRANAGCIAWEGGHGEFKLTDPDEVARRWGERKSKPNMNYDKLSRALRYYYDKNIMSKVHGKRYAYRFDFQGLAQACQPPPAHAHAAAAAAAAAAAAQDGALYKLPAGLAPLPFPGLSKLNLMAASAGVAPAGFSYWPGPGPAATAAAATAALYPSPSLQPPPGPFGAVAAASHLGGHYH
# How it was run: as §1
# ETV5 = ETV5 (Homo sapiens, UniProt P41161 1-510); conditions: protein: recombinant; tags: N-terminal GST; dsDNA, one strand shown
# How it was run: as §1
# HSF1 = HSF1 (Homo sapiens, UniProt Q00613 1-529); conditions: protein: recombinant; tags: N-terminal GST; chain copies: 3; dsDNA, one strand shown
# How it was run: as §1
# SPIC = target: T8, SPIC (Homo sapiens, UniProt Q8N5J4 1-248); conditions: protein: recombinant; tags: N-terminal GST; dsDNA, one strand shown
# T8 sequence: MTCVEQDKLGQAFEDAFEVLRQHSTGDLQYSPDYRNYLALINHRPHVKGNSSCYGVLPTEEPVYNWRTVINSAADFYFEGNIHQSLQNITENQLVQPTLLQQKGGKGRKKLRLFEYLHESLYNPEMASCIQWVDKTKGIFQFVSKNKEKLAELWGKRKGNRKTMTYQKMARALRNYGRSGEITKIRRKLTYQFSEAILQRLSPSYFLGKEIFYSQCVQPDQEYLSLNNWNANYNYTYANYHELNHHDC
# How it was run: as §1
# ELF4 = ELF4 (Homo sapiens, UniProt Q99607 1-663); conditions: protein: recombinant; tags: N-terminal GST; dsDNA, one strand shown
# How it was run: as §1
# ELK4 = target: T9, ELK4 (Homo sapiens, UniProt P28324-2 1-405); conditions: protein: recombinant; tags: N-terminal GST; dsDNA, one strand shown
# T9 sequence: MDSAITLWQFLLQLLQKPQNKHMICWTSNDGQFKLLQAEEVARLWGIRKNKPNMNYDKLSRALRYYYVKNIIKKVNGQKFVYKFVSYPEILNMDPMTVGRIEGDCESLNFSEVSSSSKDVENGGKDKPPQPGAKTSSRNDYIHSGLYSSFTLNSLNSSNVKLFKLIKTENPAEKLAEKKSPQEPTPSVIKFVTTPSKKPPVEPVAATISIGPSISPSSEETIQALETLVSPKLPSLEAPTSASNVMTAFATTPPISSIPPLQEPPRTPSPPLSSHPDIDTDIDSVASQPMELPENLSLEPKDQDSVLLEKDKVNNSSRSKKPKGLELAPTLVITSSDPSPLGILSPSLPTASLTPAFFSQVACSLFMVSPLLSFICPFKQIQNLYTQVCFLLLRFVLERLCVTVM
# How it was run: as §1
# ETV2 = target: T10, ETV2 (Homo sapiens, UniProt O00321 1-342); conditions: protein: recombinant; tags: N-terminal GST; dsDNA, one strand shown
# T10 sequence: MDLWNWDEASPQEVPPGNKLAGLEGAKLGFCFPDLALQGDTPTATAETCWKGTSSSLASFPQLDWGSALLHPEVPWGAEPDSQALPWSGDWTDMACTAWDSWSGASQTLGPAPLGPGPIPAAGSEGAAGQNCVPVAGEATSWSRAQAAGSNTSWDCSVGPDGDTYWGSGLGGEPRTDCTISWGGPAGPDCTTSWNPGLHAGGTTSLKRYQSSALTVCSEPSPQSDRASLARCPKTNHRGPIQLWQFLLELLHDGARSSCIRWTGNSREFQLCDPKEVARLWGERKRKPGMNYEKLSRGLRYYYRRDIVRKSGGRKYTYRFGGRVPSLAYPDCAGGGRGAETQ
# How it was run: as §1
# ELF3 = target: T11, ELF3 (Homo sapiens, UniProt P78545 1-371); conditions: protein: recombinant; tags: N-terminal GST; dsDNA, one strand shown
# T11 sequence: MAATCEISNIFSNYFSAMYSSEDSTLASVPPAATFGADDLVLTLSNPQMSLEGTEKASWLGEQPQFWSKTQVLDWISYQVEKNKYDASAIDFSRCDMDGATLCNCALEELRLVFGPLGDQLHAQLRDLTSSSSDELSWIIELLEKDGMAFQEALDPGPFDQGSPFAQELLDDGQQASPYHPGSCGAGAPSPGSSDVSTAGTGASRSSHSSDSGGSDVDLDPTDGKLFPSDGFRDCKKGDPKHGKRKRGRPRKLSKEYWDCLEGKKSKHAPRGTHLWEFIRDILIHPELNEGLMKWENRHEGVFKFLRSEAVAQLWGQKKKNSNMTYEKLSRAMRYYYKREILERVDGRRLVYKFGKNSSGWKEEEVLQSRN
# How it was run: as §1
# CRX = CRX (Homo sapiens, UniProt O43186 1-299); conditions: protein: recombinant; tags: N-terminal GST; dsDNA, one strand shown
# How it was run: as §1
# ETV1 = ETV1 (Homo sapiens, UniProt P50549 1-477); conditions: protein: recombinant; tags: N-terminal GST; dsDNA, one strand shown
# How it was run: as §1
# ETV5, sequence (P41161 whole entry): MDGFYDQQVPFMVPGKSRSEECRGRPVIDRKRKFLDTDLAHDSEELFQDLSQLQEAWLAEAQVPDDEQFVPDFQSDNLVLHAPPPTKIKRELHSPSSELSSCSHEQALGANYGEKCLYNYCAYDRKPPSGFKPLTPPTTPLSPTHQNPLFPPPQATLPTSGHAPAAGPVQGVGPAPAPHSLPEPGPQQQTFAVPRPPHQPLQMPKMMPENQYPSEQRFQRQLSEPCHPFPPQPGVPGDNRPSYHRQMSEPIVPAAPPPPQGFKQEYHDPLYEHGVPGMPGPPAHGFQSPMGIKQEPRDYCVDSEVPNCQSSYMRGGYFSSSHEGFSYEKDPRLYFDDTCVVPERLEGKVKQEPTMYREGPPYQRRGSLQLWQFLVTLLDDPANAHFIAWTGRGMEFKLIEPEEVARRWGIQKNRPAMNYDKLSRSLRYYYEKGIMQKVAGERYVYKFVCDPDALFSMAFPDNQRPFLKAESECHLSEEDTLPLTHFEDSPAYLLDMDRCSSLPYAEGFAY
# ELF4, sequence (Q99607 whole entry): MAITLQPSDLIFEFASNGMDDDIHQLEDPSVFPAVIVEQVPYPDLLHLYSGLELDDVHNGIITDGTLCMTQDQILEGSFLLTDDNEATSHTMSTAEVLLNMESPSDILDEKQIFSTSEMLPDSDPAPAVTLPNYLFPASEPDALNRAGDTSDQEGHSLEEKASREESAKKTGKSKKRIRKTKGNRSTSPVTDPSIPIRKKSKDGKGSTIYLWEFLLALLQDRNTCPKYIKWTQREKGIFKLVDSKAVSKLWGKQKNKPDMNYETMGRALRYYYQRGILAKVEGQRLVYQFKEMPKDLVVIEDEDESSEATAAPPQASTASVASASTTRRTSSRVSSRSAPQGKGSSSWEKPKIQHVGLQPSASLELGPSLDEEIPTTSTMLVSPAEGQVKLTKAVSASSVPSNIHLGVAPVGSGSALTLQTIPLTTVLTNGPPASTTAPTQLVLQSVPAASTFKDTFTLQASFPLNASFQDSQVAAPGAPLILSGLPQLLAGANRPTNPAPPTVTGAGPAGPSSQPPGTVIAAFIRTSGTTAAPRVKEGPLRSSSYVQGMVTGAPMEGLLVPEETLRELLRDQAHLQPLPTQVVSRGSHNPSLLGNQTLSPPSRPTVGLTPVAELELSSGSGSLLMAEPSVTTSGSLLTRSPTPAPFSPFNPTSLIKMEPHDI
# ETV1, sequence (P50549 whole entry): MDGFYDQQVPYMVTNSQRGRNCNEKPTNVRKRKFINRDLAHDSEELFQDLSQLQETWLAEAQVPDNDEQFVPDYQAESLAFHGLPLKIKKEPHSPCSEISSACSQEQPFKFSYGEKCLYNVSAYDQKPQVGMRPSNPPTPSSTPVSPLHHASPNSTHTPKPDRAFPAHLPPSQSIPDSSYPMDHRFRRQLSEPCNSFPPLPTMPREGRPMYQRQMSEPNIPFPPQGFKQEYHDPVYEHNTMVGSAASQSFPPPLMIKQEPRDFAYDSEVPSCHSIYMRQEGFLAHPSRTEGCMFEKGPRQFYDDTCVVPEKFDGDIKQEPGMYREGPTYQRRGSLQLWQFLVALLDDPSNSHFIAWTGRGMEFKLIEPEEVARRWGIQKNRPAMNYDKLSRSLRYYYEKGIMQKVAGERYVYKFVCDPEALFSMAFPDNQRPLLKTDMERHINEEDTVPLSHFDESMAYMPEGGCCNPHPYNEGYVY
# ELF1, sequence (P32519 whole entry): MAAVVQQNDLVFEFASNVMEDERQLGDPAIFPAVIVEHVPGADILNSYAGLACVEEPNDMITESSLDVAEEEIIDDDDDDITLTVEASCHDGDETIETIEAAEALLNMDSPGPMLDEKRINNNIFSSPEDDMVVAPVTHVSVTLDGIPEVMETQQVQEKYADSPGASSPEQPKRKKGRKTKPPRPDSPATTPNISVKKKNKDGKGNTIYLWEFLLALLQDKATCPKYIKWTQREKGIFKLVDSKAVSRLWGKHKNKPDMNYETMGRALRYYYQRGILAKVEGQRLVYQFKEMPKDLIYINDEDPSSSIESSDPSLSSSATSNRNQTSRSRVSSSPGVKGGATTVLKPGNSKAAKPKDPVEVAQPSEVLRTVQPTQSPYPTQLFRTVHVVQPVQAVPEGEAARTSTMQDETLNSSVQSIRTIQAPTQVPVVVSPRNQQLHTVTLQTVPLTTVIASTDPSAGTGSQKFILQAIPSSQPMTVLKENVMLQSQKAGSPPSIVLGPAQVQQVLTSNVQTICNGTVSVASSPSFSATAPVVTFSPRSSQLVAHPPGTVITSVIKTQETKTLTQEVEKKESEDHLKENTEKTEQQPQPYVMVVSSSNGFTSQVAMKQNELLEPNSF
# SPIB, sequence (Q01892 whole entry): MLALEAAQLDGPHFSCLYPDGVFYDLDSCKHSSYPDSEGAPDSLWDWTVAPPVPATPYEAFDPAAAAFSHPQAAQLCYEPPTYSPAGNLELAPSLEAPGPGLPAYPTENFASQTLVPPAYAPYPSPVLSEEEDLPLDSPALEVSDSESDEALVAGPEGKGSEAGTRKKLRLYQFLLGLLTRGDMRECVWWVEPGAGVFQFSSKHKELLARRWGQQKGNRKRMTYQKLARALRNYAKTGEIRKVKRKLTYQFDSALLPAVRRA
# CRX, sequence (O43186 whole entry): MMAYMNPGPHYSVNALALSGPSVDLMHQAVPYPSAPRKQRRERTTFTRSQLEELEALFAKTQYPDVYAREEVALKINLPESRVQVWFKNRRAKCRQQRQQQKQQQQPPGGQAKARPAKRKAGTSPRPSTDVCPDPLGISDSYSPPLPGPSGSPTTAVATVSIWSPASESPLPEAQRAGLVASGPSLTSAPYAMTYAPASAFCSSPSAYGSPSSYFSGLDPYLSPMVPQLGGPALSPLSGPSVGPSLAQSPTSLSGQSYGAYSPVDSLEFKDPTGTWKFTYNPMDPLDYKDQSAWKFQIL
# HSF1, sequence (Q00613 whole entry): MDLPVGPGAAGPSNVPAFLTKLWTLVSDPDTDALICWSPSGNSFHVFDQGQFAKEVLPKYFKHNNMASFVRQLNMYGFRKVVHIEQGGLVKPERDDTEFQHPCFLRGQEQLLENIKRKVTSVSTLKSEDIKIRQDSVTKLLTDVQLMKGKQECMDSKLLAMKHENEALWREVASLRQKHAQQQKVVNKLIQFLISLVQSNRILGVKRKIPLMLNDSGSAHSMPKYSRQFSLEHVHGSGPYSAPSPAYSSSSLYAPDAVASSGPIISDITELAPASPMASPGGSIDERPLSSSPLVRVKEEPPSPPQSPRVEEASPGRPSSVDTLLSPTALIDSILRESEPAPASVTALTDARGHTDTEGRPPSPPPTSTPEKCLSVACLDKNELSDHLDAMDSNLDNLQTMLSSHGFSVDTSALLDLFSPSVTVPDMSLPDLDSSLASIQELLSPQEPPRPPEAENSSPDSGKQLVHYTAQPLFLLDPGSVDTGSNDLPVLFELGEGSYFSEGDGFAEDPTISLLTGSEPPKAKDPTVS
sequence,measurement,setting,value
AGCTAT,binding signal,FLI1,"1.21 fold enrichment (6-mer frequency, TF over GST control)"
same,binding signal,ELK1,"1.14 fold enrichment (6-mer frequency, TF over GST control)"
same,binding signal,GABPA,"1.23 fold enrichment (6-mer frequency, TF over GST control)"
same,binding signal,ERG,"1.17 fold enrichment (6-mer frequency, TF over GST control)"
same,binding signal,ELF1,"1.16 fold enrichment (6-mer frequency, TF over GST control)"
same,binding signal,EHF,"1.23 fold enrichment (6-mer frequency, TF over GST control)"
same,binding signal,SPI1,"1.15 fold enrichment (6-mer frequency, TF over GST control)"
same,binding signal,SPIB,"1.26 fold enrichment (6-mer frequency, TF over GST control)"
same,binding signal,ELK3,"1.24 fold enrichment (6-mer frequency, TF over GST control)"
same,binding signal,FEV,"1.16 fold enrichment (6-mer frequency, TF over GST control)"
same,binding signal,ETV5,"1.16 fold enrichment (6-mer frequency, TF over GST control)"
same,binding signal,HSF1,"1.12 fold enrichment (6-mer frequency, TF over GST control)"
same,binding signal,SPIC,"1.15 fold enrichment (6-mer frequency, TF over GST control)"
same,binding signal,ELF4,"1.15 fold enrichment (6-mer frequency, TF over GST control)"
same,binding signal,ELK4,"1.27 fold enrichment (6-mer frequency, TF over GST control)"
same,binding signal,ETV2,"1.2 fold enrichment (6-mer frequency, TF over GST control)"
same,binding signal,ELF3,"1.2 fold enrichment (6-mer frequency, TF over GST control)"
same,binding signal,CRX,"1.27 fold enrichment (6-mer frequency, TF over GST control)"
same,binding signal,ETV1,"1.2 fold enrichment (6-mer frequency, TF over GST control)"

# From publication PMC7862700, “An all-to-all approach to the identification of sequence-specific readers for epigenetic DNA modifications on cytosine”
